# Screening results: PubChem BioAssay, The Scripps Research Institute Molecular Screening Center
# Hits are enriched below; roughly 1.7% of the tested compounds scored in any of these assays.
# PAD4 inh: human PAD4 inhibitors, primary screen, biochemical, fluorescence polarization, 1536-well format; recombinant PAD4, RCA probe fluorescence polarization; actives 0.41% (n = 330,000); inhibition, % at 6.36 µM;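 active = percent inhibition above a cutoff equal to the mean of all tested compounds plus 3 SD, cut at about 15% in these data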;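 note: 0% = PAD4 with RCA probe and DMSO and 100% = probe without PAD4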
# GSTO1 inh: inhibitors of recombinant GSTO1, primary screen, counter-screen for RBBP9 inhibitor project, biochemical, fluorescence polarization | activity-based probe fluorescence polarization | AID 1974, 2009 | actives 1.1% (n = 300,000) | inhibition, % at 5.96 µM | Glutathione S-transferase omega-1 (Homo sapiens), P78417;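 active = inhibition above the campaign mean inhibition plus 3 SD, cut at about 35% in these data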;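 note: 0% = GSTO1-1 with DMSO and 100% = wells lacking GSTO1-1 enzyme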
# Target sequence (P78417 whole entry, looked up): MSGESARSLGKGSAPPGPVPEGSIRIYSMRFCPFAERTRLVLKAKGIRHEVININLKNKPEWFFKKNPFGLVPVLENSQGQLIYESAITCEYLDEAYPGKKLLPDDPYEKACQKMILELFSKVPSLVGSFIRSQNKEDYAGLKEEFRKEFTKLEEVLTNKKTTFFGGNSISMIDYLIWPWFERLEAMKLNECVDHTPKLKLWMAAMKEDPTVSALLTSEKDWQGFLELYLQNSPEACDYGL
# EBNA-1 inhibitor: EBNA-1 DNA-binding inhibitors, primary screen, biochemical, fluorescence polarization; inhibition, % at 14.8 µM; actives 0.34% (n = 300,000); AID 1950, 2009; in the data active = inhibition above about 28%
# LYPLA2 inh: LYPLA2 inhibitors, primary screen, counter-screen for PME1 inhibitor project, biochemical, fluorescence polarization, FP-Rh probe ABPP; recombinant LYPLA2; inhibition, % at 5.9 µM; actives 0.38% (n = 320,000); AID 2177, 2009; Acyl-protein thioesterase 2 (Homo sapiens), O95372;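 active = inhibition above the screen-wide mean plus 3 SD, limit set per campaign, cut at about 26% in these data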;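 note: 0% = LYPLA2 with DMSO and 100% = wells lacking LYPLA2 enzyme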
# LYPLA1 inh: LYPLA1 inhibitors, primary screen, counter-screen for PME1 inhibitor project, biochemical, fluorescence polarization, FP-Rh probe ABPP. Acyl-protein thioesterase 1 (Homo sapiens), O75608. recombinant LYPLA1. inhibition, % at 5.9 µM. actives 0.16% (n = 320,000). AID 2174, 2009;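 active = inhibition above the mean of all tested compounds plus 3 SD, set per campaign, cut at about 14% in these data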;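 note: inhibitors block serine hydrolase probe labeling of LYPLA1 so polarization falls; 0% = enzyme with DMSO and 100% = wells lacking LYPLA1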
# ZTA counter: counter-screen for EBNA-1 inhibitors: inhibitors of Epstein-Barr virus ZTA | inhibition, % at 11 µM | P03206 | actives 0.15% (n = 320,000) | AID 2234 | ZTA-DNA binding, fluorescence polarization; in the data active = inhibition above about 33%
# Target sequence (P03206 whole entry, looked up): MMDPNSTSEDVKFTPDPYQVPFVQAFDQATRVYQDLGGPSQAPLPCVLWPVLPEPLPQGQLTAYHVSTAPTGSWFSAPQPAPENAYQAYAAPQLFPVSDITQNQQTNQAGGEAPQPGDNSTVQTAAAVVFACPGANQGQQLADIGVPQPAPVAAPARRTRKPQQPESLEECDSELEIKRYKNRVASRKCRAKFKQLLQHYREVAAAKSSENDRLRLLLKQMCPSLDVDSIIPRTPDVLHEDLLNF
# LYPLA1 confirm: LYPLA1 inhibitors, retest, confirmation, counter-screen for PME1 inhibitor project, biochemical, fluorescence polarization, FP-Rh probe ABPP; shares compounds with LYPLA1 inh; recombinant LYPLA1; inhibition, % at 5.9 µM; actives 69% (n = 480); AID 2233, 2010;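 active = mean inhibition across replicates above the hit cutoff set in the primary screen, cut at about 15% in these data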;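 note: loss of FP-Rh probe labeling of LYPLA1 seen as lower polarization; 0% = LYPLA1 with DMSO and 100% = wells lacking LYPLA1 enzyme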
# LYPLA2 confirm: LYPLA2 inhibitors, retest, confirmation, counter-screen for PME1 inhibitor project, biochemical, fluorescence polarization, FP-Rh probe ABPP. actives 72% (n = 1,100). inhibition, % at 5.9 µM. recombinant LYPLA2. shares compounds with LYPLA2 inh;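 active = mean inhibition across replicates above the hit cutoff set in the primary screen, cut at about 26% in these data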;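 note: blocked labeling of the enzyme by serine hydrolase FP-Rh probe lowers polarization; 0% = enzyme with DMSO and 100% = wells lacking LYPLA2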
# LYPLA2 gel ABPP: LYPLA2 inhibitors in proteome, late-stage follow-up, gel-based competitive ABPP, fluorescence, assay provider; rhLYPLA2 in mouse brain proteome, gel ABPP FP-Rh; actives 30% (n = 150); inhibition, % at 20 µM; AID 652029, 2013; shares compounds with LYPLA2 inh;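 active = inhibition of LYPLA2 enzyme probe labeling above about 50%, limit read from the data; inactive = inhibition below that limit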;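 note: loss of FP-Rh probe labeling of the LYPLA2 gel band measured as band density; 0% = DMSO only control band and 100% = blank gel background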
# PAD4 FP conf: human PAD4 inhibitors, confirmation, biochemical, fluorescence polarization; inhibition, % at 6.36 µM; actives 28% (n = 1,200); recombinant PAD4, RCA probe fluorescence polarization; shares compounds with PAD4 inh;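 active = mean inhibition across replicates above the hit cutoff set by the earlier primary screen, cut at about 15% in these data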;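 note: inhibitors block active-site labeling by the probe so polarization falls; 0% = PAD4 with probe and DMSO and 100% = probe without PAD4 enzyme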
# * hit, by the source's call; . = not tested or not shown.
SMILES,PAD4 inh,GSTO1 inh,EBNA-1 inhibitor,LYPLA2 inh,LYPLA1 inh,ZTA counter,LYPLA2 confirm,others
O=C(COC(=O)Cc1ccccc1)Nc1cccnc1Cl,-4.9,2.3,-2.9,-2.0,1.6,-16.4,.,
Cc1ccc(OCC(=O)N2CCN(Cc3ccc4c(c3)OCO4)CC2)cc1C,-0.7,10.0,-10.4,1.5,-2.8,2.9,.,
Cc1ccccc1NC(=O)Cc1nc(COC(=O)Cc2ccccc2)cs1,46.5*,.,.,47.2*,39.6*,-1.9,-4.1,LYPLA1 confirm=-1.8;PAD4 FP conf=-7.8
O=c1cc(C(F)(F)F)c2cc3c4c(c2o1)CCCN4CCC3,35.1*,13.7,2.4,17.1,18.0*,2.1,.,LYPLA1 confirm=9.1;PAD4 FP conf=38.4*
Cc1ccccc1N1C(=O)/C(=C/c2ccco2)C(=O)NC1=S,-11.2,35.7*,109.9*,46.6*,-14.7,69.0*,31.8*,
C[N+]1(C)[C@@H]2CC[C@H]1CC(OC(=O)C(CO)c1ccccc1)C2 (stereo not given in full),-0.2,1.7,1.6,8.2,2.3,2.1,.,
O=[N+]([O-])c1ccc(NCc2ccc(Cl)cc2)c2ccncc12,-16.5,2.5,-8.8,33.3*,3.2,-14.4,51.9*,LYPLA2 gel ABPP=49.0
O=C(COc1ccc2ccccc2c1)N1CCN(CC2CC3C=CC2C3)CC1 (stereo not given),0.8,-8.5,-0.7,26.0*,19.8*,-13.3,25.0,LYPLA1 confirm=33.5*
C[N+]1(C)C2CCC1CC(OC(=O)c1ccccc1)C2 (stereo not given),-2.5,9.3,10.4,26.1*,5.0,6.5,1.5,
COC(=O)C1=C(c2ccc(OC)c(OC)c2)C[C@@H]2CC[C@H]1N2C(=O)NCCOc1ccccc1Cl,-1.7,.,.,1.5,0.1,-4.4,.,
O=C(COc1ccc(Br)cc1)N1CCN(Cc2ccc3c(c2)OCO3)CC1,4.6,-1.7,-3.6,32.2*,6.1,5.3,24.6,
COC(=O)C1=C(c2ccccc2OCc2ccccc2)C[C@@H]2CC[C@H]1N2C(=O)NCc1ccc(Br)cc1,-0.4,.,.,-2.1,-4.2,8.3,.,
CCN(CC)C(=O)c1ccc(NC(=S)NC(=O)CCc2ccccc2)cc1,-1.0,0.6,1.1,29.7*,0.2,3.7,20.6,
CN1CCN(C(=O)COc2ccc3ccccc3c2)CC1,0.5,4.8,5.8,2.3,3.9,5.2,.,
CCNC(=S)N(C)CCc1cc2c(c(OC)c1C=C1C(=O)N(C)C(=O)N(C)C1=O)OCO2,-0.2,-10.6,6.4,10.5,6.0,-9.8,.,
COc1ccc2c(C)c(CC(=O)N3C[C@H]4C[C@@H](C3)c3cccc(=O)n3C4)c(=O)oc2c1C,-6.3,0.5,2.9,0.6,3.1,-4.5,.,
COc1ccc(C(O)c2ccccc2OP(=O)(N(C)C)N(C)C)cc1 (stereo not given),1.6,-0.7,-0.6,-2.8,0.7,8.9,.,
